PLK1 PBD inh – blocks phosphopeptide binding to human PLK1 polo-box domain. Plk1 PBD binding of FITC phosphopeptide, fluorescence polarization. Potency, µM, without a hit: max response, negative = inhibition, actives largely listed as inhibitors. 2.8% of 360,000 active. AID 720504; also: series mostly up to about 57 µM; % is scaled to controls: 0 for no effect and ±100 for the full control effect; nearly all actives have a fitted effect of over 65% in size
G9a block – inhibitors of human histone lysine methyltransferase G9a | Q96KQ7 | G9a H3K9 monomethylation, AlphaScreen, 2 h | Potency, µM (top dose mostly 102 µM), inactives show at the top dose activity, negative = inhibition, actives largely listed as inhibitors | 8.8% of 350,000 active | AID 504332; also: % is scaled to controls: 0 for no effect and ±100 for the full control effect; nearly all actives have a fitted effect of over 75% in size
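Methyltransferase reactions run at room temperature for 2 h (20 nM enzyme, 500 nM biotin-H3K9 peptide, 20 uM SAM) after a 15 min compound preincubation; product detected by AlphaScreen beads and anti-H3K9me1 antibody.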
HP1b chromo inh – inhibitors of HP1-beta chromodomain binding to methylated histone tails; Potency, µM (top dose mostly 114 µM), for inactives: at the top dose activity change, negative = inhibition, usual class: inhibitors; AlphaScreen HP1-beta / biotin-H3K9me3 peptide binding; P83916; 0.56% of 390,000 active; also: nearly all actives have a fitted effect of over 70% in size
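AlphaScreen: HP1-beta (50 nM) preformed 30 min with biotin-H3(1-18)K9me3 peptide (50 nM) in PBS pH 7.4, 0.01% Tween-20. Compound added for 30 min at RT, then streptavidin donor/nickel chelate acceptor beads (10 ug/mL) for 30 min.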
JMJD2A Tudor inh – JMJD2A Tudor domain (human) inhibition; AlphaScreen JMJD2A-Tudor / H3K4me3 peptide binding; Potency, µM (top dose mostly 114 µM), for the others: at the highest dose activity change, negative = inhibition, actives largely listed as inhibitors; 4.4% of 390,000 active; also: % is scaled to controls: 0 for no effect and ±100 for the full control effect; nearly all actives have a fitted effect of over 50% in size
Target sequence (O75164 whole entry, looked up, the tested form may be a part): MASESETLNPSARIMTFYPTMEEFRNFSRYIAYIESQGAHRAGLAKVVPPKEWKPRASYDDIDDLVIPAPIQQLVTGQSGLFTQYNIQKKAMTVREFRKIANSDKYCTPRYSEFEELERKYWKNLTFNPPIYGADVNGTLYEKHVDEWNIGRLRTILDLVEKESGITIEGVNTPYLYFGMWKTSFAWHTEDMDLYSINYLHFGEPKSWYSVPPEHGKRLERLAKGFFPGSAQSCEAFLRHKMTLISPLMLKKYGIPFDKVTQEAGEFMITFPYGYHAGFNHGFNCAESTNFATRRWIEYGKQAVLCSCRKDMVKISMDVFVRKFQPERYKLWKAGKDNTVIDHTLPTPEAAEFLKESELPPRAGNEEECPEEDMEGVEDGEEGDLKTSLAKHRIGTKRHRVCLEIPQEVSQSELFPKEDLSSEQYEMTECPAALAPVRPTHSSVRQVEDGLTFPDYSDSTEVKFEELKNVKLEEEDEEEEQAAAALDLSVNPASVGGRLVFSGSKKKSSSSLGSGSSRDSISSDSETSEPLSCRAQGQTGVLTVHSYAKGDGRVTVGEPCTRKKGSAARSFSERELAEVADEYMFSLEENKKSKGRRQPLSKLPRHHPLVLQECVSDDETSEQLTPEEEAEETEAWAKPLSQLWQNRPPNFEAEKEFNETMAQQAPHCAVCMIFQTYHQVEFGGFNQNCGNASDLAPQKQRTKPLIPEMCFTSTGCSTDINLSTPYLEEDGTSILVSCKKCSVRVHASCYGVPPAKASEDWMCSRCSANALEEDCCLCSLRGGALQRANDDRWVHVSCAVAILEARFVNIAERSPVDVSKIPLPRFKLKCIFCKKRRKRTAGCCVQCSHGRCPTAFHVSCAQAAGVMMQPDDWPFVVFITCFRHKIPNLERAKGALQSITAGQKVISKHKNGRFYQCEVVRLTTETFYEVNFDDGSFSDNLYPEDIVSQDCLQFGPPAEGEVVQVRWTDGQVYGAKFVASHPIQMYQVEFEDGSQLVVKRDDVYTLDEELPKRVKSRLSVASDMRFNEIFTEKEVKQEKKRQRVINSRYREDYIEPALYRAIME
BAZ2B block – BAZ2B (human) inhibition; AlphaScreen BAZ2B-H3K14Ac peptide displacement; Potency, µM (titrated, usually from 114 µM), without a hit: at the highest dose activity change, negative = inhibition, actives largely listed as inhibitors; 4.4% of 360,000 active; AID 504333; also: % is scaled to controls: 0 for no effect and ±100 for the full control effect; nearly all actives have a fitted effect of over 60% in size
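In this displacement format the biotinylated H3(5-23) peptide acetylated at Lys14 serves as ligand at 50 nM, with BAZ2B at 50 nM in PBS pH 7.4 containing 0.01% Tween-20. Donor and acceptor beads are 10 ug/mL final.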
Sfp PPTase inh – blocks B. subtilis Sfp PPTase activity; Q9F4F7; Biochemical Sfp PPTase activity, qHTS; Potency, µM, for the others: largest response in the series, negative = inhibition, usual class: inhibitors; 3.5% of 310,000 active; AID 1490;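 also: the enzyme is Sfp with the accession as filed and its product quenches rhodamine fluorescence; 0% = enzyme reaction without inhibitor and -100% = no enzyme wells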
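Buffer: 50 mM Hepes-Na pH 7.6, 10 mM MgCl2, 0.01% Nonidet P-40, 0.01% BSA. Enzyme 15 nM, pre-exposed to compound 15 min; substrates then added and fluorescence change tracked over 30 min.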
The depositor's hits bear a star; u = inconclusive; x = not tested or not shown; [ ] = another dose, or the depositor's remark. Shown are actives, neighbours in structure and some others; about 12% of the full set was active somewhere. Calls follow the shape of the dose curve; as a rule, active = well fitted curve in the direction sought with a large enough effect; inconclusive = small, poorly fitted or top-dose-only effect, or another doubt; inactive = no such curve, though single readings can be large; an effect the other way counts as inactive or inconclusive. Potency is read from the fitted curve at half-maximal effect.

SMILES	PLK1 PBD inh	G9a block	HP1b chromo inh	JMJD2A Tudor inh	BAZ2B block	Sfp PPTase inh
CC(C)(C)c1ccc(C(=O)NCC(=O)N2CCC3(CC2)NCCc2[nH]cnc23)cc1	-11.4%	20.7%[59 µM]	19.1%	-22.8%	-15.2%	3.8%
CC(C)(C)[C@H]1C=C(C(=O)N2CCN(Cc3ccc4c(c3)OCO4)CC2)O[C@@H](OCc2ccc(CO)cc2)C1	-4.7%	2.8%[59 µM]	-9.3%	u	-35.3%	-15.7%
COc1ccc(C)cc1NC(=O)C1CCC(CNS(=O)(=O)c2ccc3c(c2)CCCC(=O)N3)CC1 (stereo not given)	x	-2.4%[59 µM]	15.8%	-8.4%	-3.0%	x
Cc1cc(OCC[N+]2(C)CCCCC2)nc2ccccc12	-25.2%	u	-19.1%	39.8µM*	-10.6%	18.6%
O=C(CSc1ccc(Br)cc1)NCC1CCCO1 (stereo not given)	-7.3%	39.8µM*	24.9%	5.4%	-19.9%	10.0%
CCCCn1c(=O)nc2n(-c3ccc(Cl)cc3)c3ccccc3cc-2c1=O	-7.9%	39.8µM*	34.3%	4.1%	6.7%	-28.0%
O=C(NC(=S)Nc1ccc2c(c1)OCCO2)c1ccccc1	-14.5%	39.8µM*	u	u	44.7µM*	-8.1%
CCNC(=O)C1CCCN(Cc2ccc(OCc3ccccc3)cc2)CC1 (stereo not given)	-7.6%	x	x	x	x	x
CC(C)c1noc(-c2ccccc2OCC(=O)Nc2cccc([N+](=O)[O-])c2)n1	x	-33.9%[59 µM]	7.8%	-18.2%	-12.9%	x
COCCCNC(=O)c1ccc2c(=O)n(CC3CCCO3)c(=S)[nH]c2c1 (stereo not given)	-7.3%	1.0%[12.7 µM]	9.5%	20µM*	u	-19.8%
CCn1c(=O)c2cc(C(=O)Nc3cc(C)c(Cl)cc3OC)sc2c2ccccc21	x	7.5%[59 µM]	28.4%	-8.8%	-0.6%	x
O=C1C(=O)N(Cc2ccccc2)C(c2cccc(O)c2)/C1=C(\O)c1ccc2c(c1)OCCO2 (stereo not given)	3.1%	44.7µM*	34.6%	-10.7%	56.2µM*	0.3%
Cc1nnc(NC(=O)CCSc2ccc(Cl)cc2)s1	-12.0%	x	23.2%	-12.0%	-2.5%	20.7%
Cc1ccc(NC(=O)CSCC(=O)N(C)CC(=O)Nc2ccccc2C(F)(F)F)cc1	-4.1%	50.1µM*	20.4%	-13.8%	6.4%	x
CCOc1ccc(CN2CCN(S(=O)(=O)c3ccc(Cl)cc3)CC2)cc1	x	2.24µM*	-32.0%	u	-0.7%	x
O=C(CCS(=O)(=O)c1ccc(F)cc1)Nc1nc(-c2ccccn2)cs1	-7.7%	u	23.2%	5.4%	u	-11.2%
CCN1CCN(Cc2c(O)ccc3c(C)c(-c4ccccc4)c(=O)oc23)CC1	x	3.3%[59 µM]	27.1%[57 µM]	1.0%	4.5%	x
CCOC(=O)N1CCC(Nc2cccc(SC)c2)CC1	-6.0%	u	-11.7%	u	u	56.2µM*
CCOC(=O)CSc1nc2c(sc(=S)n2-c2ccccc2)c(=O)n1-c1ccc(OC)cc1OC	4.74µM*	1.58µM*	u	u	-34.5%	31.6µM*
S=c1[nH]c(-c2ccccc2)cn1/N=C/c1ccccc1Br	-17.3%	2.51µM*	-10.6%	-27.1%	u	-1.6%
CCCc1cc(=O)oc2cc(C)c(CN3CCCC3)c(O)c12	u	89.1µM*	-14.2%	50.1µM*	12.6µM*	u
O=C(NCc1ccc2c(c1)OCO2)c1nc(S(=O)(=O)Cc2ccccc2F)ncc1Cl	13.4µM*	17.8µM*	36.8%	6.2%	-36.1%	25.1µM*
Cc1ccc(-n2ncc3c(SCc4cccnc4)ncnc32)c(C)c1	-6.2%	-3.9%	33.2%	-4.2%	-7.7%	-1.3%
O=C(NCc1cccnc1)c1ccc(-c2ccc(Cl)cc2)o1	-1.2%	u	30.4%	-23.2%	-21.2%	6.1%
CCC(=O)NC(c1cccs1)c1cc(Cl)c2ccccc2c1O (stereo not given)	x	1.7%[0.501 µM]	26.2%	-24.5%	u	x
SMILES	PLK1 PBD inh	G9a block	HP1b chromo inh	JMJD2A Tudor inh	BAZ2B block	Sfp PPTase inh
O=C(Nc1cc(S(=O)(=O)N2CCCCC2)ccc1N1CCOCC1)c1ccc(F)cc1	-1.8%	-33.3%	45.9%	-7.6%	11.0%	x
CN(C(=O)CSc1nc(-c2ccc(C(C)(C)C)cc2)c(C#N)c(=O)[nH]1)C1CCCCC1	u	44.7µM*	25.2%	-16.5%	-26.7%[57.1 µM]	-7.3%
Fc1ccc(C(c2nnnn2C2CCCC2)N(Cc2ccco2)CC2CCCO2)cc1 (stereo not given)	-17.7%	1.2%[59 µM]	-14.7%	-1.5%[11.4 µM]	-3.3%	-3.0%
CCCCn1c(N)c(N(CC(C)C)C(=O)Cn2c(=O)cnc3ccccc32)c(=O)[nH]c1=O	4.8%	44.7µM*	46.7%	7.5%	-1.3%	x
O=C(NC1=C(NC2CCS(=O)(=O)C2)C(=O)c2ccccc2C1=O)c1ccccc1 (stereo not given)	-24.8%	3.55µM*	1.0%	u	u	35.5µM*
COc1ccc(/C=N/Nc2nc(C(=O)O)cs2)cc1	u	39.8µM*	34.1%	u	44.7µM*	u
COc1ccccc1CNc1ccnc(-c2cccnc2)n1	x	-43.2%[0.501 µM]	x	x	x	-21.8%
CCOCCCn1c(SCC(=O)Nc2ccccc2)nc2ccccc2c1=O	-8.4%	x	54.8%	-1.4%	6.2%[0.457 µM]	7.9%
COc1ccc(OCC(=O)NNC(=S)NC(=O)c2ccc(Br)o2)cc1	-22.3%	22.4µM*	-16.7%	-23.5%	-9.9%	2.6%
COc1cc(/C=N/NC(=O)c2cc3ccccc3cc2O)ccc1OCCN1CCCCC1	1.2%	-10.5%[59 µM]	-12.2%	u	-16.4%	39.8µM*
CCOc1ccccc1C(=O)N(Cc1sccc1C)C1CCS(=O)(=O)C1 (stereo not given)	9.3%	56.2%	14.2%	2.1%	2.7%	8.5%
C=CCn1c(-c2cccn(Cc3ccccc3)c2=O)n[nH]c1=S	-9.1%	39.8µM*	46.4%	28.2µM*	-6.4%	-6.4%
CCCNC(=O)c1ccc(Cl)cc1Cl	-14.2%	50.1µM*	25.2%[57 µM]	10.7%	4.8%	22.3%
COc1ccc(NC(=S)NCCCN2CCCC2)cc1Cl	18.9µM*	17.8µM*	1.9%	-2.8%	u	20µM*
CS(=O)(=O)N(CC(=O)Nc1ccc(F)cc1F)C1CCCCC1	-7.2%	x	51.2%	-3.4%	-5.6%[57.1 µM]	5.8%
Cc1ccc(/C=N/N2CCN(Cc3ccc(C)cc3)CC2)cc1	-6.6%	u	-4.4%	u	35.5µM*	3.6%
NS(=O)(=O)c1cccc(NC(=O)C(Cc2ccccc2)NC(=O)c2ccccc2)c1 (stereo not given)	-14.0%	4.1%	-0.1%	-8.5%	-1.0%	7.7%
Cc1ccc(-c2ccc(/C=N/N3C(=O)C4C5C=CC(CC5)C4C3=O)o2)c([N+](=O)[O-])c1 (stereo not given)	-10.5%	44.7µM*	-18.8%	-32.0%	u	4.4%
CCOc1cc(S(=O)(=O)NCCCN2CCOCC2)ccc1F	1.9%	40.2%	39.6%	-8.1%	-15.0%	16.4%
O=C(Nc1ccccc1N1CCCC1)C1CCCO1 (stereo not given)	-10.6%	28.2µM*	27.3%	-13.1%	-27.5%	x
CCOC(=O)NC(=O)CSc1nc2ccccc2[nH]1	-1.3%	56.2µM*	48.0%	-1.4%	u	17.4%
NC(=O)c1cnn2c(-c3ccc(Cl)cc3Cl)ccnc12	-5.1%	-0.4%[2.33 µM]	31.8%	-5.6%	-9.3%	10.7%
